Activity calls are given as the source filed them. Rule for the calls: active = hit-call score of the fitted dose curve at least 0.9, where 1 is the maximum; inactive = score below 0.9.
Key:
Conditions in all cases: mRNA level, 48 h; actives raise or lower the signal
[1] = read-out: ABC Transporter (ABCB11), ABCB11 (gene 8647); assay: LTEA_HepaRG_ABCB11: Life Technologies and Expression Analysis (LTEA) Assay for ABC Transporter (ABCB11) using HepaRG (AID 2283463)
Summary of the method: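 HepaRG, 48 h exposure, 8-pt half-log CRC top 100 uM, 0.5% DMSO vehicle, duplicates. Readout: TaqMan qRT-PCR of ABCB11 mRNA, housekeeping-normalized (ACTB/GAPDH/POLR2A). Bidirectional fit vs DMSO baseline.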

[2] = read-out: ABC Transporter (ABCC2), ABCC2 (gene 1244); assay: LTEA_HepaRG_ABCC2: Life Technologies and Expression Analysis (LTEA) Assay for ABC Transporter (ABCC2) using HepaRG (AID 2283464)
Summary of the method: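 qRT-PCR (TaqMan, Fluidigm array) read-out of ABCC2 mRNA, normalized to three housekeeping genes. Differentiated HepaRG cells were treated 48 h in serum-free induction medium with 8-point half-log series from 100 uM in 0.5% DMSO; curves fitted bidirectionally relative to DMSO.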

[3] = read-out: Broad substrate specificity ATP-binding cassette transporter ABCG2 (Homo sapiens) (UniProt Q9UNQ0); assay: LTEA_HepaRG_ABCG2: Life Technologies and Expression Analysis (LTEA) Assay for ABC Transporter (ABCG2) using HepaRG (AID 2283465)
Summary of the method: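 HepaRG, 48 h exposure, 8-pt half-log series from 100 uM, 0.5% DMSO vehicle, duplicates. Readout: ABCG2 transcript by qRT-PCR (Fluidigm array), housekeeping-normalized; bidirectional curve fit relative to DMSO baseline.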

[4] = read-out: ATP-citrate lyase (ACLY), ACLY (gene 47); assay: LTEA_HepaRG_ACLY: Life Technologies and Expression Analysis (LTEA) Assay for ATP-citrate lyase (ACLY) using HepaRG (AID 2283466)
Summary of the method: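 qRT-PCR readout of ACLY transcript after 48 h chemical treatment of HepaRG cells; expression normalized to three housekeeping genes. Eight-point half-log series, highest 100 uM, 0.5% DMSO vehicle. Gain or loss fitted against DMSO baseline.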

[5] = read-out: Peroxisomal acyl-coenzyme A oxidase 1 (ACOX1) gene, ACOX1 (gene 51); assay: LTEA_HepaRG_ACOX1: Life Technologies and Expression Analysis (LTEA) Assay for Peroxisomal acyl-coenzyme A oxidase 1 (ACOX1) gene using HepaRG (AID 2283467)
Summary of the method: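 HepaRG, 48 h chemical exposure, 8-pt half-log series from 100 uM top, 0.5% DMSO vehicle, duplicates. Readout: ACOX1 mRNA by Fluidigm qRT-PCR, housekeeping-normalized; bidirectional fit vs DMSO baseline.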

[6] = read-out: Alkaline Phosphatase, Placental (ALPP) gene, ALPP (gene 250); assay: LTEA_HepaRG_ALPP: Life Technologies and Expression Analysis (LTEA) Assay for Alkaline Phosphatase, Placental (ALPP) gene using HepaRG (AID 2283468);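 for AC50: differentiated human HepaRG liver cells in serum-free induction medium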
Summary of the method: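 qRT-PCR readout of ALPP mRNA (Fluidigm TaqMan), normalized to ACTB/GAPDH/POLR2A, after 48 h chemical exposure of HepaRG cells; 8-point half-log series, top 100 uM, 0.5% DMSO vehicle. Bidirectional curve fit versus DMSO baseline.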

[7] = read-out: Bcl-2 (BAD) gene, BAD (gene 572); assay: LTEA_HepaRG_BAD: Life Technologies and Expression Analysis (LTEA) Assay for Bcl-2 (BAD) gene using HepaRG (AID 2283469)
Summary of the method: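 HepaRG, 48 h exposure, 8-pt half-log curve from 100 uM in 0.5% DMSO, duplicates. Readout: TaqMan qRT-PCR for BAD mRNA, housekeeping-normalised (ACTB/GAPDH/POLR2A); gain or loss fitted against DMSO baseline.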

[8] = read-out: Bcl-2 (BAX) gene, BAX (gene 581); assay: LTEA_HepaRG_BAX: Life Technologies and Expression Analysis (LTEA) Assay for Bcl-2 (BAX) gene using HepaRG (AID 2283470)
Summary of the method: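 Gene expression measured by Fluidigm qRT-PCR with three housekeeping genes for normalisation. HepaRG cells, plated 48 h beforehand, treated 48 h at up to 100 uM (8-point, half-log) in 0.5% DMSO. Bidirectional fitting versus DMSO.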

[9] = read-out: adenosine kinase (ADK) gene, ADK (gene 132); assay: LTEA_HepaRG_ADK: Life Technologies and Expression Analysis (LTEA) Assay for adenosine kinase (ADK) gene using HepaRG (AID 2283471)
Summary of the method: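 ADK expression quantified by qRT-PCR, normalised to three housekeeping genes, after 48 h exposure of HepaRG cells to eight concentrations (top 100 uM, half-log steps, duplicate, 0.5% DMSO). Up- or down-regulation fitted relative to vehicle.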

[10] = read-out: Alpha-fetoprotein (AFP) gene, AFP (gene 174); assay: LTEA_HepaRG_AFP: Life Technologies and Expression Analysis (LTEA) Assay for Alpha-fetoprotein (AFP) gene using HepaRG (AID 2283472)
Summary of the method: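 AFP transcript measured by TaqMan qRT-PCR with three housekeeping genes for normalization, after 48 h chemical treatment of HepaRG cells (top 100 uM, half-log steps, 0.5% DMSO). Gain or loss fitted against vehicle.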

BCL2L11 (gene 10018) = assay: LTEA_HepaRG_BCL2L11: Life Technologies and Expression Analysis (LTEA) Assay for Bcl-2 (BCL2L11) gene using HepaRG (AID 2283473)
Summary of the method: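 HepaRG, 48 h exposure, 8-pt half-log series from 100 uM in 0.5% DMSO, duplicates; qRT-PCR (Fluidigm TaqMan) for BCL2L11, housekeeping-normalized; bidirectional curve fit relative to DMSO baseline.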

[11] = read-out: Apoptosis regulator Bcl-2 (Homo sapiens) (UniProt P10415); assay: LTEA_HepaRG_BCL2: Life Technologies and Expression Analysis (LTEA) Assay for Bcl-2 gene using HepaRG (AID 2283475)
Summary of the method: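 qRT-PCR of BCL2 transcript, normalized to three housekeeping genes (ACTB, GAPDH, POLR2A), after 48 h chemical exposure of HepaRG cells; concentrations top 100 uM with half-log dilutions, 0.5% DMSO vehicle, duplicates; changes up or down fitted relative to vehicle.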

[12] = read-out: Bcl-2 (BID) gene, BID (gene 637); assay: LTEA_HepaRG_BID: Life Technologies and Expression Analysis (LTEA) Assay for Bcl-2 (BID) gene using HepaRG (AID 2283476)
Summary of the method: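 Duplicate 48 h treatments of HepaRG cells in serum-free induction medium spanned 100 uM downward in half-log steps, 0.5% DMSO. Transcript change quantified by qRT-PCR against three housekeeping genes, fitted up or down versus DMSO.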

Caspase-3 (Homo sapiens) = Caspase-3 (Homo sapiens) (UniProt P42574); assay: LTEA_HepaRG_CASP3: Life Technologies and Expression Analysis (LTEA) Assay for cysteine-aspartic acid protease (CASP3) using HepaRG (AID 2283477)
Summary of the method: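 HepaRG, 48 h exposure, 8 conc. (top 100 uM, half-log steps, duplicate), 0.5% DMSO vehicle; qRT-PCR of CASP3 transcript, housekeeping-normalised (ACTB/GAPDH/POLR2A); bidirectional curve fit vs DMSO baseline.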

[13] = read-out: Cytochrome P450 (CYP24A1), CYP24A1 (gene 1591); assay: LTEA_HepaRG_CYP24A1: Life Technologies and Expression Analysis (LTEA) Assay for Cytochrome P450 (CYP24A1) using HepaRG (AID 2283478)
Summary of the method: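 qRT-PCR read-out: CYP24A1 transcript levels normalized to three housekeeping genes, bidirectional curve fits against 0.5% DMSO baseline. Human HepaRG cells treated 48 h with chemicals at eight concentrations from 100 uM in half-log steps.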

[14] = read-out: cysteine-aspartic acid protease (CASP8), CASP8 (gene 841); assay: LTEA_HepaRG_CASP8: Life Technologies and Expression Analysis (LTEA) Assay for cysteine-aspartic acid protease (CASP8) using HepaRG (AID 2283480)
Summary of the method: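 qRT-PCR readout of CASP8 mRNA, normalized to three housekeeping genes, after 48 h chemical exposure of HepaRG cells; 8-point half-log series, top 100 uM, 0.5% DMSO vehicle. Bidirectional curve fitting against DMSO baseline.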

[15] = read-out: Cytochrome P450 (CYP2B6), CYP2B6 (gene 1555); assay: LTEA_HepaRG_CYP2B6: Life Technologies and Expression Analysis (LTEA) Assay for Cytochrome P450 (CYP2B6) using HepaRG (AID 2283481)
Summary of the method: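 Read-out is CYP2B6 mRNA by TaqMan qRT-PCR, normalized to three housekeeping genes and fitted bidirectionally against 0.5% DMSO baseline. Human HepaRG cells received test chemicals for 48 h, top concentration 100 uM, half-log dilutions.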

[16] = read-out: Cytochrome P450 2C19 (Homo sapiens) (UniProt P33261); assay: LTEA_HepaRG_CYP2C19: Life Technologies and Expression Analysis (LTEA) Assay for CYP2C19 using HepaRG (AID 2283482)
Summary of the method: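 HepaRG, 48 h chemical exposure, 8-pt half-log series from 100 uM in 0.5% DMSO, duplicates. Readout: CYP2C19 mRNA by TaqMan qRT-PCR, housekeeping-normalized. Bidirectional fit vs DMSO baseline; phenobarbital 1mM as induction control.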

[17] = read-out: Apolipoprotein A-V (APOA5) gene, APOA5 (gene 116519); assay: LTEA_HepaRG_APOA5: Life Technologies and Expression Analysis (LTEA) Assay for Apolipoprotein A-V (APOA5) gene using HepaRG (AID 2283474)
Summary of the method: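 HepaRG, 48 h chemical exposure in serum-free induction medium, 8-pt half-log series (top 100 uM), 0.5% DMSO vehicle, duplicates. Readout: APOA5 mRNA by qRT-PCR, housekeeping-normalized; bidirectional fit vs DMSO baseline.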

[18] = read-out: Cytochrome P450 (CYP1A2), CYP1A2 (gene 1544); assay: LTEA_HepaRG_CYP1A2: Life Technologies and Expression Analysis (LTEA) Assay for Cytochrome P450 (CYP1A2) using HepaRG (AID 2283479)
Summary of the method: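 HepaRG, 48 h exposure, top 100 uM, half-log 8-pt, 0.5% DMSO vehicle, duplicates. Readout: TaqMan qRT-PCR of CYP1A2 mRNA, housekeeping-normalized (ACTB/GAPDH/POLR2A). Gain/loss fit relative to DMSO baseline.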

Measured: AC50

Sequence of Caspase-3 (Homo sapiens) (P42574 whole entry, looked up): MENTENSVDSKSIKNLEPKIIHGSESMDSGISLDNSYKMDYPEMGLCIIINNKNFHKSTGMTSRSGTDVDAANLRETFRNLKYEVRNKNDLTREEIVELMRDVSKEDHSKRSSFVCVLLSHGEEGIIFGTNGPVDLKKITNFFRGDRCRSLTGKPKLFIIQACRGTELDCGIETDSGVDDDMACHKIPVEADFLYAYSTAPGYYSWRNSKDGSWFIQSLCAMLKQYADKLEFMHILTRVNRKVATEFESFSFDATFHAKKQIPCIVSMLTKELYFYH
Sequence of Apoptosis regulator Bcl-2 (Homo sapiens) (P10415 whole entry, looked up): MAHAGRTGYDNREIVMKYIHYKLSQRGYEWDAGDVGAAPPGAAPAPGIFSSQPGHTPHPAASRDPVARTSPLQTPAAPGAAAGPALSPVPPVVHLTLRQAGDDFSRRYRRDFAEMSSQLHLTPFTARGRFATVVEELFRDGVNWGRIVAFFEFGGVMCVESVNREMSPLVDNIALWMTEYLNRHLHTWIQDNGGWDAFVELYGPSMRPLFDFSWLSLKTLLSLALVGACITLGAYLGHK
Sequence of Cytochrome P450 2C19 (Homo sapiens) (P33261 whole entry, looked up): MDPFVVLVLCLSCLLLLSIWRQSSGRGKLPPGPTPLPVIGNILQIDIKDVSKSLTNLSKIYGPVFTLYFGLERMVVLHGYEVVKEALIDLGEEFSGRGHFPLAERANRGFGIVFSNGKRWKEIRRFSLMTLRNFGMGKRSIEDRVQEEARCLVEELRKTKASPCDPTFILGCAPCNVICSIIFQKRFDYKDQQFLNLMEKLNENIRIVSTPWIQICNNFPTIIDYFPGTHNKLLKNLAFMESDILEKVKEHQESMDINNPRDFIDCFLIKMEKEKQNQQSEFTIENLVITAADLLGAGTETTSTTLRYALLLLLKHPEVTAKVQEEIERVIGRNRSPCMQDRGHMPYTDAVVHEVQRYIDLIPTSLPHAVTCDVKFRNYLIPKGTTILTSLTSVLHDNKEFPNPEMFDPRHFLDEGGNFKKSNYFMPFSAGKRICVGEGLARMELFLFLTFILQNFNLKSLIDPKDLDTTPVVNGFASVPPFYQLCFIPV
Sequence of Broad substrate specificity ATP-binding cassette transporter ABCG2 (Homo sapiens) (Q9UNQ0 whole entry, looked up): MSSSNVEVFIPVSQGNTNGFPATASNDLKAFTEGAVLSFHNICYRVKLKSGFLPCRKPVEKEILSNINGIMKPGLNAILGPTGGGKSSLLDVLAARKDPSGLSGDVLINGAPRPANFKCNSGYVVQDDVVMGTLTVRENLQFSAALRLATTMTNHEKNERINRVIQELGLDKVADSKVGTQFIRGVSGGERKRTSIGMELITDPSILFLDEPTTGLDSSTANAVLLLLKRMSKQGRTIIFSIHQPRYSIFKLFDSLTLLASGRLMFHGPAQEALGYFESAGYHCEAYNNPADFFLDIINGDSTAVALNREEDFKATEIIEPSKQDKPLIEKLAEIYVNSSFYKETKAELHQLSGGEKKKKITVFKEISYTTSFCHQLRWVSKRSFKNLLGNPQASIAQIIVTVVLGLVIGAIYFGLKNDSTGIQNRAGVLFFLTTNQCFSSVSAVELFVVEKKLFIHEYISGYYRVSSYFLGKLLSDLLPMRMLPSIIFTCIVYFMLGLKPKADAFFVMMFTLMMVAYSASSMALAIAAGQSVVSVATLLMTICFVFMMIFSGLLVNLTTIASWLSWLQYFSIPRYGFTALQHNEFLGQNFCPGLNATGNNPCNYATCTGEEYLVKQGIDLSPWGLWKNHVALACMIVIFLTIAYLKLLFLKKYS

S=c1[nH]c2ccccc2s1
inactive: [1] | [2] | [3] | [4] | [5] | [6] | [7] | [8] | [9] | [10] | BCL2L11 (gene 10018) | [11] | [12] | Caspase-3 (Homo sapiens) | [13] | [14] | [15] | [16]

CCN(CC)CCOc1ccc(C(=C(Cl)c2ccccc2)c2ccccc2)cc1
inactive: [3] | [4] | [7] | [8] | [9] | [17] | [11] | [12] | Caspase-3 (Homo sapiens) | [13] | [18] | [14] | [16]
active: [1] 24.9 µM | [2] 67.3 µM | [5] 13.3 µM | [6] 22.6 µM | [10] 17.9 µM | [15] 3.32 µM

O=NO
inactive: [1] | [2] | [3] | [4] | [5] | [6] | [7] | [8] | [9] | [10] | BCL2L11 (gene 10018) | [11] | [12] | Caspase-3 (Homo sapiens) | [13] | [18] | [14] | [16]

CN(C)C(=O)NC1(c2ccccc2)CCN(CCC[C@]2(c3ccc(Cl)c(Cl)c3)CCCN(C(=O)c3ccccc3)C2)CC1
inactive: [3] | [4] | [5] | [7] | [10] | BCL2L11 (gene 10018) | [11] | [12] | Caspase-3 (Homo sapiens) | [13] | [14]
active: [1] 23.6 µM | [2] 19.4 µM | [6] 24 µM | [8] 19.6 µM | [9] 12.5 µM | [15] 20 µM | [16] 23.6 µM

Reference: PubChem BioAssay (EPA / NIEHS)
